Only some compounds are listed: those with a hit (about 2.8% of all), similar ones and a draw of the others.
POLK inh: inhibitors of human DNA polymerase kappa; Q9UBT6; purified Pol kappa, fluorescent DNA synthesis assay, 10 min; Potency, µM (highest dose often 107 µM), without a hit: top-dose activity, negative = inhibition, hits mostly inhibitors; 0.53% of 400,000 active; AID 588579; note: potency is the fitted concentration of half-maximal effect; % is set by controls: 0 for no effect and ±100 for the full control effect
Target sequence (Q9UBT6 whole entry, looked up): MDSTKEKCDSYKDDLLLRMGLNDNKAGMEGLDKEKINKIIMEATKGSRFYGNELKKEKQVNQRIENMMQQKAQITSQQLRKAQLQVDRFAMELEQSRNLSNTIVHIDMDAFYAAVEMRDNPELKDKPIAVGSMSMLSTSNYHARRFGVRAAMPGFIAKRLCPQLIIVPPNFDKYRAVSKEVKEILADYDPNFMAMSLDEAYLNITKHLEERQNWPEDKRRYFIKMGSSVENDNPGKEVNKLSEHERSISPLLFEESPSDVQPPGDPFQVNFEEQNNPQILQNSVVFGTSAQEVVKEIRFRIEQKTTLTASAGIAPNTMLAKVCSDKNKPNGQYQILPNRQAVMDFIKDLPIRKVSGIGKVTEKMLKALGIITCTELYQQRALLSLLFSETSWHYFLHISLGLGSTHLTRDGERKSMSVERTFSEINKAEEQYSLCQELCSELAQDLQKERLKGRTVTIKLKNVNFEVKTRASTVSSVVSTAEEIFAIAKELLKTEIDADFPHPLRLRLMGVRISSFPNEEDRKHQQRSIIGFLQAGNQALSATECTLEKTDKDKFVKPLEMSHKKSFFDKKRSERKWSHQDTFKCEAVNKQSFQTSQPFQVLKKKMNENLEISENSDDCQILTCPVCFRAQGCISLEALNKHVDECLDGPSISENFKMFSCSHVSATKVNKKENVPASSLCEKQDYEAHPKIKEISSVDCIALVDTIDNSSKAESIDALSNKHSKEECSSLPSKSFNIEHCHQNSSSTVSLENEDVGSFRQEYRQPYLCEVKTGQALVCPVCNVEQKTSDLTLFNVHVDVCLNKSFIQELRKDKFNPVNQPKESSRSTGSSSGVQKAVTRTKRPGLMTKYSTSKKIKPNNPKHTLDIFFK
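Activity was followed as the change in fluorescence between reads at 0 and 10 min after starting the reaction with 50 nM substrate. Beforehand, 10 nM polymerase had been preincubated with compound for 15 min at room temperature.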
POLB inh: blocks human DNA polymerase beta activity; P06746; Pol beta primer extension/strand displacement, fluorescence kinetic; Potency, µM (highest dose often 114 µM), without a hit: top-dose activity change, negative = inhibition, hits mostly inhibitors; 1.3% of 340,000 active; AID 485314; note: potency is the fitted concentration of half-maximal effect; % is set by controls: 0 for no effect and ±100 for the full control effect
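Values derive from four-parameter Hill fits of normalized kinetic data: reads at 0 and 10 min following addition of 50 nM substrate to 10 nM Pol beta preincubated 15 min with compound.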
Pol iota inh: blocks human DNA polymerase iota activity. Pol iota fluorescent replication assay, 10 min. 1% of 390,000 active. Potency, µM (series often up to 115 µM), for the others: top-dose activity, negative = inhibition, actives largely listed as inhibitors; note: potency is the fitted concentration of half-maximal effect
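Pol iota at 10 nM preincubated 15 min with compounds at room temperature; reaction started with fluorescent substrate, 50 nM final. Fluorescence read kinetically at 0 and 10 min; buffer-only wells as negative control.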
PI5P4Ka inh: blocks human PI5P4K alpha kinase activity. max response, %. PI5P4Kalpha enzyme, ADP-Glo luminescence, 60 min; active compounds read low. 1.2% of 330,000 active. P48426; active = max response of -50% or lower; inconclusive = between -30% and -50%; inactive = -30% or higher; note: value at the top dose of about 77 µM; % is set by controls: 0 for no effect and ±100 for the full control effect
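Reactions run in 0.038 M HEPES pH 7.4, 0.28 mM EGTA, 0.1% CHAPS and 5% DMSO, with PI5P4Kalpha, substrate, compound and 5 microM ATP final, one hour at room temperature. Readout is ADP-Glo luminescence.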
Pol eta inh: DNA polymerase eta (human) inhibition; Q9Y253; 1.2% of 390,000 active; Potency, µM (doses to about 114 µM), for inactives: at the top dose activity change, negative = inhibition, most hits filed as inhibitors; recombinant Pol eta, fluorescent DNA replication assay; note: potency is the fitted concentration of half-maximal effect; % is set by controls: 0 for no effect and ±100 for the full control effect
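Pol eta at 10 nM preincubated with compounds 15 min at room temperature; reaction started with fluorescent substrate (50 nM final) and read kinetically at 0 and 10 min.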
PI4K2A inh: inhibitors of human PI4K2A; Q9BTU6; purified PI4K2A, ADP-Glo luminescence, 1 h; active compounds read low; activity change, negative = inhibition, % at 76.9 µM; 0.13% of 420,000 active; AID 1346378; in the data active = activity change below about -50%; inconclusive = mostly about -30% to -49%;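 note: -100% = wells without enzyme as full effect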
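In this quantitative HTS, ADP production by PI4K2A was quantified luminescently after 1 h at ambient temperature; 100 microM adenosine served as plate-quality control.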
Active calls of the source: *; ? = inconclusive; / = no result given; ! = not confirmed by another sample; [ ] = remark or other dose. Unless noted, calls come from the whole dose curve; as a rule, active = well fitted inhibition curve with a large enough effect; inconclusive = small, poorly fitted or top-dose-only effect, or another doubt; inactive = no such curve, though single readings can be large or run the other way.

SMILES | POLK inh | POLB inh | Pol iota inh | PI5P4Ka inh | Pol eta inh | PI4K2A inh
Cn1c(SCC(=O)NCc2ccco2)nnc1-c1cccc(NC(=O)c2ccccc2)c1 | 10.7% | / | 24.8% | / | / | /
Cc1nn(-c2ccccc2)c(C)c1/C=N/n1c(-c2ccc(Cl)cc2)n[nH]c1=S | -6.6% | 12.6% | 3.2% | -12.1 | ? | 7.2
O=C(CSc1n[nH]c(-c2cccnc2)n1)Nc1ccc(Br)cc1 | -5.2% | -1.5% | 15.6% | -5.1 | 2.4% | -2.9
CC1C(=O)N(Cc2cn(Cc3ccco3)nn2)CCS(=O)(=O)N1Cc1ccc(-c2ccc(F)cc2)cc1 (stereo not drawn) | / | / | / | -0.5 | -22.9% | -5.1
O=C(Nc1nc(-c2cccs2)cs1)c1ccco1 | -17.6% | -14.1% | ? | -1.7 | -11.7% | -1.1
[O-][n+]1c2c(nn1-c1ccccc1)/C(=N/O)CCC2 | -14.2% | -7.8% | 36.1% | 1.4 | -21.9% | 6.4
COc1cccc(/C=N/NC(=O)c2c(C)nc3ccc(Br)cn23)c1O | -9.7% | 79.4µM* | ? | 3.6 | 9.0% | -8.5
Cc1nnc(NC(=O)c2ccc3c(c2)NC(=O)CS3)s1 | -18.2% | / | -14.3% | -4.6 | -0.2% | 2.8
O=c1c2ccc([N+](=O)[O-])cc2ncn1CCOc1ccccc1 | ? | 6.5% | 89.1µM* | 9.0 | -17.8% | -0.9
O=C(c1ccccc1)c1c(O)cc(-c2ccccc2)oc1=O | -17.3% | 15.8µM* | -5.0% | 5.0 | -9.5% | -4.6
O=C(O)C1=CC(=C(c2ccc(O)c(C(=O)O)c2)c2ccc(O)c(C(=O)O)c2)C=CC1=O | 0.631µM*! | 0.0224µM* | 0.0501µM*! | / | 0.126µM* | -85.7*
NC(Cc1ccccc1)c1csc(NC(=O)Nc2ccccc2Oc2ccccc2)n1 (stereo not drawn) | / | / | / | -21.9 | / | 3.4
O=C(c1ccccc1F)N1c2nc(-c3ccco3)nn2C2(CCCCC2)[C@@H]2CCCC[C@@H]21 | -23.9% | -14.7% | 17.8% | / | -12.9% | -3.5
O=C(CCCN1CCN(c2ccc(F)cc2)CC1)NC1c2ccccc2CSc2ccccc21 (stereo not drawn) | / | / | / | / | / | -1.3
COc1ccccc1C(=O)NC1(C(F)(F)F)NC(=O)N(CCc2ccccc2)C1=O (stereo not drawn) | -9.1% | 4.0% | 79.4µM* | / | -8.3% | -5.8
Cc1cc(SCC(=O)NC(=O)NCc2ccco2)nc2c(C)cccc12 | -22.0% | 15.8µM* | ? | / | -26.2% | -16.1
CC(=O)c1ccc(-n2c(-c3cc(-c4ccco4)[nH]n3)n[nH]c2=S)cc1 | -1.1% | 1.4% | -10.1% | -56.8* | ? | -0.8
COc1cc2c3cc1Oc1c(OC)c(OC)cc4c1[C@@H](Cc1ccc(OC(=O)c5ccc([N+](=O)[O-])cc5)c(c1)Oc1ccc(cc1)C[C@@H]3N(C)CC2)N(C)CC4 | 11.8%[60.1 µM] | / | / | / | / | /
C[C@@H]1O[C@@H](OC2O[C@@H](COc3cc(O)c4c(=O)cc(-c5ccc(O)cc5)oc4c3)[C@@H](O)[C@@H](O)[C@@H]2O)[C@H](O)[C@H](O)[C@H]1O (stereo partly drawn) | 12.5%[60.1 µM] | / | / | / | / | /
Cc1ccc(S(=O)(=O)Cc2ccc(C(=O)NCc3ccc4c(c3)OCO4)o2)cc1 | ? | 5.62µM* | ? | / | -16.0% | -0.9
O=C(Nc1cnn(Cc2ccc(F)cc2)c1)C(c1ccccc1)c1ccccc1 | -4.7% | 4.1% | 79.4µM* | 0.7 | -8.6% | 3.1
Cn1cc(S(=O)(=O)N2CCCCCC2)cc1C(=O)NCc1ccc(Cl)cc1 | -10.6%[60.1 µM] | 6.2% | -7.3% | / | ? | 4.2
CSC1=C(C#N)C(=O)NC(c2ccc(Cl)cc2)S1 (stereo not drawn) | -6.5% | -29.8% | 2.6% | -14.8 | 79.4µM* | -1.7
CCCCCNC(=O)C(C1CC1)n1c(=O)c(-c2ccco2)nc2ccccc21 (stereo not drawn) | / | / | / | -23.6 | / | -4.5
O=c1c2c3nc4ccccc4nc3n(/N=C/c3ccco3)c2ncn1CCC1=CCCCC1 | ? | 28.2µM* | 22.4µM* | / | ? | -16.5
COc1cc(/C=C(/C(=O)O)c2ccc(-c3ccccc3)cc2)cc(OC)c1OC | -10.8% | 50.1µM* | 27.4% | -25.4 | ? | -0.9
COc1cc(NS(=O)(=O)c2cc(NC(C)=O)ccc2OC)c(OC)cc1NC(=O)c1ccccc1 | -23.1% | / | ? | ? | 44.7µM* | -7.4
O=C(N/N=C/c1ccc([N+](=O)[O-])o1)c1sc2ccccc2c1Cl | 50.1µM* | ? | 20µM* | -62.0* | ? | -13.2
COc1cccc(-n2c(SCC(=O)N3CCCc4ccccc43)nc3c([nH]c4ccccc43)c2=O)c1 | -8.9%[60.1 µM] | -3.0% | 28.9% | / | -17.7% | 5.7
